Tested on: Vero E6 infected with SARS-CoV-2
Test: inhibition of SARS-CoV-2 cytopathic effect; higher = more antiviral protection, active = above 15
Settings: 48 h

Measured: inhibition of SARS-CoV-2 cytopathic effect

CN(C(=O)Cc1ccccc1)[C@H](CN1CCCC1)c1ccccc1
inactive: 1 nM -2.98% | 8.33 nM -0.14% | 100 nM 0.52% | 833.33 nM 0.85% | 10000 nM -1.59%

c1ccc2c(Oc3nc(Nc4ccc(N5CCOCC5)cc4)c4ncn(C5CCCCC5)c4n3)cccc2c1 [purmorphamine]
inactive: 1 nM 0.27% | 8.33 nM 1.18% | 100 nM 0.24% | 833.33 nM 2.43% | 10000 nM -5.44%

CCn1cc(C(=O)O)c(=O)c2cc3c(cc21)OCO3 [oxolinic-acid]
inactive: 1 nM -1.5% | 8.33 nM 0.26% | 100 nM -1.8% | 833.33 nM -0.9% | 10000 nM -3.06%

Cc1cccc(C)c1NC1=NCCCS1 [xylazine]
inactive: 1 nM 1.43% | 8.33 nM 1.2% | 100 nM 1.06% | 833.33 nM -1.24% | 10000 nM -0.19%

CCC(NC(C)C)C(O)c1ccc(O)c(O)c1 (stereo not given) [isoetharine]
inactive: 1 nM -0.44% | 8.33 nM 0.06% | 100 nM -2.12% | 833.33 nM -0.61% | 10000 nM 1.5%

CCOc1cc(N2CCC(O)CC2)ccc1Nc1ncc2c(n1)N(C)c1ccccc1C(=O)N2C
inactive: 1 nM 1.68% | 8.33 nM 1.49% | 100 nM 1.28% | 833.33 nM -1.36% | 10000 nM -1.31%

CS(=O)(=O)Nc1ccc(-c2coc3cc(OCc4cccc(C(=O)O)c4)ccc3c2=O)cc1
inactive: 1 nM -0.72% | 8.33 nM 1.73% | 100 nM -1.1% | 833.33 nM -0.83% | 10000 nM -0.08%

CC(ONC(=O)c1cc(C(F)(F)F)cc(C(F)(F)F)c1)C(=O)Nc1ccc(Cl)cc1 (stereo not given)
inactive: 1 nM 1.52% | 8.33 nM -0.64% | 100 nM 0.05% | 833.33 nM -2.31% | 10000 nM 5.49%

N#Cc1cccc(-c2c[nH]c3ncnc(N4CCOCC4)c23)c1
inactive: 1 nM -1.16% | 8.33 nM -0.52% | 100 nM -2.71% | 833.33 nM -0.07% | 10000 nM -2.14%

CCC(C)(C)C(=O)C(=O)N1CCC[C@H]1C(=O)OCCCc1cccnc1
inactive: 1 nM 0.46% | 8.33 nM 0.86% | 100 nM 1.28% | 833.33 nM -0.32% | 10000 nM 1.17%

N[C@H]1CC[C@H](N[C@@H]2C[C@H]2c2ccccc2)CC1
inactive: 1 nM -0.96% | 8.33 nM 2.24% | 100 nM 1.16% | 833.33 nM 1.11% | 10000 nM 1.79%

Cc1cc(N2CCOCC2)ccc1Nc1nc(NC2CCCCC2)c2nc[nH]c2n1
inactive: 1 nM -1.92% | 8.33 nM 1.08% | 100 nM -7.66% | 833.33 nM 3.17% | 10000 nM 0.7%

O=C(NCCO)c1cccc(-c2cc(Nc3ccc(OC(F)(F)F)cc3)ncn2)c1
inactive: 1 nM 0.82% | 8.33 nM 1.06% | 100 nM 2.91% | 833.33 nM 3.22% | 10000 nM 0.55%

CC(=O)OCC(=O)[C@@]1(O)[C@@H](C)C[C@H]2[C@@H]3CCC4=CC(=O)C=C[C@]4(C)[C@@]3(F)[C@@H](O)C[C@@]21C [betamethasone-acetate]
inactive: 1 nM -1.36% | 8.33 nM 0.805% | 100 nM 0.555% | 833.33 nM 0.57% | 10000 nM -0.935%

CC(=O)OC[C@H](N)C(=O)O [O-acetyl-L-serine]
inactive: 1 nM 0.15% | 8.33 nM 1.11% | 100 nM 1.58% | 833.33 nM 1.65% | 10000 nM -0.72%

C=CCN1C[C@H](C(=O)N(CCCN(C)C)C(=O)NCC)C[C@@H]2c3cccc4[nH]cc(c34)C[C@H]21 [cabergoline]
inactive: 1 nM -19% | 8.33 nM -12.2% | 100 nM -10% | 833.33 nM -8.73% | 10000 nM -14.1%

COc1ccc(NS(=O)(=O)c2ccc(I)cc2)cc1N1CCN(C)CC1
inactive: 1 nM 0.59% | 8.33 nM -5.4% | 100 nM 0.99% | 833.33 nM 0.95% | 10000 nM -1.3%

CC(/C=C1\SC(=S)N(CC(=O)O)C1=O)=C\c1ccccc1 [epalrestat]
inactive: 1 nM -1.25% | 8.33 nM -1.52% | 100 nM -1.17% | 833.33 nM 1.15% | 10000 nM -0.07%

C[C@@H](c1ncncc1F)[C@](O)(Cn1cncn1)c1ccc(F)cc1F [voriconazole]
inactive: 1 nM 0.72% | 8.33 nM 2.08% | 100 nM -2.48% | 833.33 nM -0.46% | 10000 nM 1.37%

CCCc1ccc(C(=O)O)cc1 [4-propylbenzoic-acid]
inactive: 1 nM -0.54% | 8.33 nM 0.51% | 100 nM -0.57% | 833.33 nM -0.84% | 10000 nM 1.58%

CC(C)[C@H]1C(=O)N[C@@H](CCCNC(=N)N)C(=O)NCC(=O)N[C@@H](CC(=O)O)C(=O)N[C@H](Cc2ccccc2)C(=O)N1C [cilengitide]
inactive: 1 nM -2.16% | 8.33 nM -0.5% | 100 nM -4.67% | 833.33 nM -11.1% | 10000 nM -12.6%

COc1cc2nc(N3CCN(C(=O)c4ccco4)CC3)nc(N)c2cc1OC [prazosin]
inactive: 1 nM 0.79% | 8.33 nM -8.02% | 100 nM -0.93% | 833.33 nM -1.57% | 10000 nM 1.13%

C=CCN1CCc2nc(N)sc2CC1 [talipexole]
inactive: 1 nM -0.94% | 8.33 nM 1.41% | 100 nM 0.94% | 833.33 nM -0.07% | 10000 nM -2.07%

CC(CN(C)C)C(C)(O)Cc1ccc(Cl)cc1 (stereo not given) [clobutinol]
inactive: 1 nM -0.23% | 8.33 nM 2.65% | 100 nM 1.61% | 833.33 nM -3.1% | 10000 nM -0.69%

NC(=O)c1cnccn1 [pyrazinamide]
inactive: 1 nM -9.22% | 8.33 nM -8.44% | 100 nM -5.67% | 833.33 nM -9.11% | 10000 nM -9.96%

CC(N)C12CC3CC(CC(C3)C1)C2 (stereo not given) [rimantadine]
inactive: 1 nM -2.29% | 8.33 nM -2.48% | 100 nM -4.1% | 833.33 nM -5.56% | 10000 nM -5.71%

Cc1cc(C)c2c(c1)[C@@H](N(Cc1cc(C(F)(F)F)cc(C(F)(F)F)c1)c1nnn(C)n1)CCCN2C[C@H]1CC[C@H](C(=O)O)CC1 [evacetrapib]
inactive: 1 nM 2.13% | 8.33 nM -0.17% | 100 nM -3.28% | 833.33 nM -0.14% | 10000 nM 3.85%

CC(C)[C@@H](C)/C=C/[C@@H](C)[C@H]1CC[C@H]2C3=CC=C4C[C@@H](O)CC[C@]4(C)[C@H]3CC[C@]12C [ergosterol]
inactive: 1 nM -3.22% | 8.33 nM 1.48% | 100 nM 0.86% | 833.33 nM 2.74% | 10000 nM 2.85%

O=C(Nc1ccc(Br)cc1)c1cc(Br)cc(Br)c1O [tribomsalan]
inactive: 1 nM -1.03% | 8.33 nM -3.93% | 100 nM -1.03% | 833.33 nM -0.02% | 10000 nM 6.65%

O=C(c1c2ccccc2cc2ccccc12)N1CCC(N2CCC[C@@H](C(=O)N3CCOCC3)C2)CC1
inactive: 1 nM -1.36% | 8.33 nM -0.08% | 100 nM -0.31% | 833.33 nM -1.35% | 10000 nM -6.08%

Nc1nc(Nc2ccc(S(N)(=O)=O)cc2)nn1C(=O)c1c(F)cccc1F
inactive: 1 nM 2.48% | 8.33 nM 1.33% | 100 nM 0.15% | 833.33 nM -0.22% | 10000 nM 10.8%

Oc1ccc(C2(c3ccccc3F)CCC(F)(F)CC2)cc1
inactive: 1 nM 1.54% | 8.33 nM -0.41% | 100 nM -0.21% | 833.33 nM -1.05% | 10000 nM 0%

O/N=C/c1ccc(-c2ccc(O)c(F)c2)c(Cl)c1O
inactive: 1 nM -3.41% | 8.33 nM -2.33% | 100 nM -2.06% | 833.33 nM -0.62% | 10000 nM -12.8%

Cc1ccc(/C=C2/C(=O)C3(C)CCC2C3(C)C)cc1 (stereo not given) [3-(4-methylbenzylidene)camphor]
inactive: 1 nM 0.22% | 8.33 nM 0.95% | 100 nM 2.26% | 833.33 nM 0.01% | 10000 nM 0.05%

CN(C)Cc1cccc(N/C(=C2\C(=O)Nc3cc(C(N)=O)ccc32)c2ccccc2)c1
inactive: 1 nM -2.86% | 8.33 nM 2.55% | 100 nM 0.04% | 833.33 nM 2.08% | 10000 nM 2.55%

Cc1ccc(C(=O)Nc2ccc(Oc3cc4cnn(C)c4cc3-c3cn[nH]c3)c(F)c2)c(=O)n1-c1ccc(F)cc1
inactive: 1 nM -0.46% | 8.33 nM 1.35% | 100 nM -1.01% | 833.33 nM -1.13% | 10000 nM -2.06%

O=C(NO)C1(CS(=O)(=O)c2ccc(Oc3ccc(Cl)cc3)cc2)CCOCC1
inactive: 1 nM -0.75% | 8.33 nM -2.34% | 100 nM 0.31% | 833.33 nM -0.91% | 10000 nM -11.7%

Cc1cnc(Nc2ccc(OCCN3CCCC3)cc2)nc1Nc1cccc(S(=O)(=O)NC(C)(C)C)c1 [fedratinib]
inactive: 1 nM -3.17% | 8.33 nM 1.42% | 100 nM -0.42% | 833.33 nM -3.59% | 10000 nM -18.4%

Cc1ccc(S(=O)(=O)n2c(N)nc3ccccc32)cc1
inactive: 1 nM -0.51% | 8.33 nM -0.92% | 100 nM -2.91% | 833.33 nM -2.7% | 10000 nM -0.17%

CC(=N)NCc1cccc(CN)c1
inactive: 1 nM 0.8% | 8.33 nM -0.79% | 100 nM -0.18% | 833.33 nM 1.65% | 10000 nM 0.53%

— the supplement of paper PMC13380429
